# According to PMC8384837, “Expanding the binding specificity for RNA recognition by a PUF domain”:
# Experiments:
# Test in all cases: yeast three-hybrid, YBZ-1, SC-Leu-His + 0.5 mM 3-AT, 4 days
# Settings in all cases: tags: N-Gal4 AD-HA kept; label: inside an RPR1-promoter hybrid RNA with tandem MS2 sites; ssRNA
# [1] = target: T1, PUM1 PUF domain R6-SWG (Homo sapiens, UniProt Q14671 828-1176, N1043S;Y1044W;Q1047G)
# T1 sequence: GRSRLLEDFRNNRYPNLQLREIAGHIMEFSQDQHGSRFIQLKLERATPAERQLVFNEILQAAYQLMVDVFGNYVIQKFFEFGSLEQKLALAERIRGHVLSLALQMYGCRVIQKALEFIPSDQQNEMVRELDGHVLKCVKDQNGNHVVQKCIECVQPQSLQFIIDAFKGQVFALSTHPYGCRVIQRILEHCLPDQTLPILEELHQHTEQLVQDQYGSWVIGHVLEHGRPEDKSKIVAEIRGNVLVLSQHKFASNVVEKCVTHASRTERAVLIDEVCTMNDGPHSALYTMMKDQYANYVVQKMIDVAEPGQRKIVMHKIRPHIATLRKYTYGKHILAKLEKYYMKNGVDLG
# Method in brief: (§1)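 Repeat regions from input (SC-Leu) and selection (SC-Leu-His + 0.5 mM 3-AT) plates were PCR-amplified and Illumina-sequenced after four days of growth. The cells were strain YBZ-1 with a LexA–MS2 coat fusion and a HIS3 reporter, co-expressing Pumilio-1 PUF domain libraries and matching RNA elements from a centromeric plasmid. The interaction score is the log change in variant frequency from input to selection, taken in log2 with a pseudocount of 1 for absent variants.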
# [2] = target: PUM1 PUF domain R5-SRM (Homo sapiens, UniProt Q14671 828-1176, C1007S;Q1011M)
# Method in brief: as §1
# [3] = target: PUM1 PUF domain R1-RSE (Homo sapiens, UniProt Q14671 828-1176, S863R;R864S;Q867E)
# Method in brief: as §1
# [4] = target: PUM1 PUF domain R4-GNT (Homo sapiens, UniProt Q14671 828-1176, N971G;H972N;Q975T)
# Method in brief: as §1
# [5] = target: PUM1 PUF domain R7-RCC (Homo sapiens, UniProt Q14671 828-1176, S1079R;N1080C;E1083C)
# Method in brief: as §1
# [6] = target: PUM1 PUF domain R3-VYP (Homo sapiens, UniProt Q14671 828-1176, C935V;R936Y;Q939P)
# Method in brief: as §1
# [7] = target: PUM1 PUF domain R3-LSK (Homo sapiens, UniProt Q14671 828-1176, C935L;R936S;Q939K)
# Method in brief: as §1
# [8] = target: PUM1 PUF domain R2-PWL (Homo sapiens, UniProt Q14671 828-1176, N899P;Y900W;Q903L)
# Method in brief: as §1
# [9] = target: PUM1 PUF domain R3-AIR (Homo sapiens, UniProt Q14671 828-1176, C935A;R936I;Q939R)
# Method in brief: as §1
# [10] = target: PUM1 PUF domain R4-DWI (Homo sapiens, UniProt Q14671 828-1176, N971D;H972W;Q975I)
# Method in brief: as §1
sequence,measurement,setting,value
GGCUAGAACUAGUGGAUCCCCCGGCGCCCGGCGGCUCGAGCCCGGGUAAGUGAAAAUAGUCUGCAUGCCGCCGGGCGCCAUGCCUGCAGGUCGACUCUAGAAAACAUG,binding signal,[1],1.35 log2 enrichment (interaction score)
GGCUAGAACUAGUGGAUCCCCCGGCGCCCGGCGGCUCGAGCCCGGGUAAGUGUGAAUAGUCUGCAUGCCGCCGGGCGCCAUGCCUGCAGGUCGACUCUAGAAAACAUG,binding signal,[2],1.99 log2 enrichment (interaction score)
GGCUAGAACUAGUGGAUCCCCCGGCGCCCGGCGGCUCGAGCCCGGGUAAGUGUAAAUCGUCUGCAUGCCGCCGGGCGCCAUGCCUGCAGGUCGACUCUAGAAAACAUG,binding signal,[3],2.49 log2 enrichment (interaction score)
GGCUAGAACUAGUGGAUCCCCCGGCGCCCGGCGGCUCGAGCCCGGGUAAGUGUAUAUAGUCUGCAUGCCGCCGGGCGCCAUGCCUGCAGGUCGACUCUAGAAAACAUG,binding signal,[4],3.55 log2 enrichment (interaction score)
GGCUAGAACUAGUGGAUCCCCCGGCGCCCGGCGGCUCGAGCCCGGGUAAGUCUAAAUAGUCUGCAUGCCGCCGGGCGCCAUGCCUGCAGGUCGACUCUAGAAAACAUG,binding signal,[5],2.43 log2 enrichment (interaction score)
GGCUAGAACUAGUGGAUCCCCCGGCGCCCGGCGGCUCGAGCCCGGGUAAGUGUAAUUAGUCUGCAUGCCGCCGGGCGCCAUGCCUGCAGGUCGACUCUAGAAAACAUG,binding signal,[6],2.9 log2 enrichment (interaction score)
same,binding signal,[7],5.2 log2 enrichment (interaction score)
GGCUAGAACUAGUGGAUCCCCCGGCGCCCGGCGGCUCGAGCCCGGGUAAGUGUAAAGAGUCUGCAUGCCGCCGGGCGCCAUGCCUGCAGGUCGACUCUAGAAAACAUG,binding signal,[8],6.99 log2 enrichment (interaction score)
GGCUAGAACUAGUGGAUCCCCCGGCGCCCGGCGGCUCGAGCCCGGGUAAGUGUAAGUAGUCUGCAUGCCGCCGGGCGCCAUGCCUGCAGGUCGACUCUAGAAAACAUG,binding signal,[9],2.87 log2 enrichment (interaction score)
same,binding signal,[7],6.88 log2 enrichment (interaction score)
GGCUAGAACUAGUGGAUCCCCCGGCGCCCGGCGGCUCGAGCCCGGGUAAGUGUAAAUGGUCUGCAUGCCGCCGGGCGCCAUGCCUGCAGGUCGACUCUAGAAAACAUG,binding signal,[3],0.71 log2 enrichment (interaction score)
GGCUAGAACUAGUGGAUCCCCCGGCGCCCGGCGGCUCGAGCCCGGGUAAGUGUACAUAGUCUGCAUGCCGCCGGGCGCCAUGCCUGCAGGUCGACUCUAGAAAACAUG,binding signal,[10],5.64 log2 enrichment (interaction score)
same,binding signal,[4],0.59 log2 enrichment (interaction score)
GGCUAGAACUAGUGGAUCCCCCGGCGCCCGGCGGCUCGAGCCCGGGUAAGUGUAAAUAGUCUGCAUGCCGCCGGGCGCCAUGCCUGCAGGUCGACUCUAGAAAACAUG,binding signal,[10],6.41 log2 enrichment (interaction score)
same,binding signal,[6],5.74 log2 enrichment (interaction score)
same,binding signal,[1],4.18 log2 enrichment (interaction score)
same,binding signal,[2],2.84 log2 enrichment (interaction score)
